Compounds with a hit are over-represented: about 1.4% of the library has one in this group of screens.
LmPK inh – LmPK (Leishmania mexicana) enzyme inhibition; Q27686; purified LmPK, Kinase-Glo ATP luminescence, 1 h; Potency, µM (doses to about 57.5 µM), most hits filed as inhibitors; 290,000 compounds, 0.37% hits; AID 1721
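0.1 nM LmPK, 0.5 mM PEP, 0.1 mM ADP; 50 mM imidazole pH 7.2, 7 mM MgCl2, 50 mM KCl; 1 h RT. Kinase-Glo luminescence readout, normalized to no-enzyme (full inhibition) and uninhibited wells.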
RE007 growth inh – less growth of the S. pombe RE007 Vpr strain; Potency, µM (series often up to 92.2 µM), usual class: inhibitors; 360,000 compounds, 0.21% hits; AID 651644; S. pombe RE007 Vpr strain, BacTiter-Glo ATP luminescence, 24 h; active = well fitted falling curve with a large enough effect; inconclusive = small, poorly fitted or top-dose-only effect; inactive = no such curve, though single readings can be large or run the other way; note: nearly all actives have a fitted effect of over 50% in size
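Fission yeast RE007 carrying one integrated HIV-1 vpr copy, seeded at OD 0.01 in PMG+AL medium with 23 nL pinned compound. Grown 24 h at 30 degrees; viability read by BacTiter-Glo luminescence after 5 min.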
AmpC detergent – inhibitors of E. coli AmpC beta-lactamase with detergent; Potency, µM (series often up to 114 µM), usual class: inhibitors; P00811; AmpC hydrolysis of nitrocefin, absorbance 480 nm, 0.01% Triton; 370,000 compounds, 0.041% hits; AID 485294; note: nearly all actives have a fitted effect of over 25% in size
Target sequence (P00811 whole entry, looked up): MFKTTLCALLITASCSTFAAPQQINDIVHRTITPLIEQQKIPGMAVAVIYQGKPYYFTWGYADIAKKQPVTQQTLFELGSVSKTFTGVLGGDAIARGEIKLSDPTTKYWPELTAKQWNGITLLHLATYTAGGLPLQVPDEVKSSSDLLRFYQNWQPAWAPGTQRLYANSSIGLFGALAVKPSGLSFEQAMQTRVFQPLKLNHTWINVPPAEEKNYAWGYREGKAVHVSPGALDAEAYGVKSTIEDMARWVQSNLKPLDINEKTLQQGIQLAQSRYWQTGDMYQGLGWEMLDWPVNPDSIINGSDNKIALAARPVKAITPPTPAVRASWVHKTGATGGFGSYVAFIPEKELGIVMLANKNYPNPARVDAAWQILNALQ
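20 mM phosphate pH 7.0 + 0.01% (detergent screen) or 0.0001% Triton X-100; 5.3 nM AmpC reagent; cpd preinc 15 min RT; nitrocefin (800 uM stock) to start; A480 q20 s × 4 min; Activity was normalised to no-enzyme and no-compound control wells.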
TbPYK inhibitor – T. brucei pyruvate kinase inhibition; Q57TT1; TbPYK enzyme, Kinase-Glo Plus ATP luminescence, 45 min; Potency, µM (highest dose often 76.8 µM), hits mostly inhibitors; 410,000 compounds, 0.12% hits; AID 624173; note: nearly all actives have a fitted effect of over 50% in size
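Quantitative HTS: titrated library compounds versus trypanosomal pyruvate kinase in TEA buffer (pH 7.2) containing KCl, MgCl2, BSA and Tween-20. Reactions were initiated with ADP, 130 uM final. Kinase-Glo Plus luminescence was read after 45 min at RT.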
AmpC no deterg – blocks E. coli AmpC beta-lactamase in detergent-free assay; AID 485341; 330,000 compounds, 0.52% hits; Potency, µM (highest dose often 57.1 µM), actives largely listed as inhibitors; AmpC nitrocefin hydrolysis, absorbance 480 nm, 0.0001% Triton; note: nearly all actives have a fitted effect of over 20% in size
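20 mM phosphate pH 7.0 + 0.01% (detergent screen) or 0.0001% Triton X-100; 5.3 nM AmpC reagent; cpd preinc 15 min RT; nitrocefin (800 uM stock) to start; A480 q20 s × 4 min; Activity was normalised to no-enzyme and no-compound control wells.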
Giardia FBPA inh – inhibitors of Giardia lamblia fructose-1,6-bisphosphate aldolase; A8B2U2; purified Giardia FBPA; Potency, µM (top dose mostly 59.6 µM), usual class: inhibitors; 290,000 compounds, 0.71% hits; AID 2451; note: nearly all actives have a fitted effect of over 55% in size
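Giardia FBPA (40 nM reagent) was preincubated 10 min at RT with compound (up to 57.5 uM final), then substrate plus GAPDH/TPI/NAD/arsenate coupling system with diaphorase/resazurin was added; resorufin fluorescence (525/598 nm) was read after 20 min.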
Of the large screens only hits and unclear results are named; the others gave an inactive call. Unless noted, calls come from the whole dose curve; as a rule, active = well fitted curve in the direction sought with a large enough effect; inconclusive = small, poorly fitted or top-dose-only effect, or another doubt; inactive = no such curve, though single readings can be large; an effect the other way counts as inactive or inconclusive.

O=C(Nc1ccc(CSc2ccccc2)cc1)c1ccccc1	none
O=C1c2ccccc2C(=O)N1/N=C/c1ccc(O)c(O)c1O	TbPYK inhibitor inconclusive, Giardia FBPA inh 7.9µM
COc1ccc(-n2c(-c3ccccc3F)nc3c(cnn3-c3ccc(C)cc3)c2=O)cc1	none (no result: LmPK inh, RE007 growth inh, AmpC no deterg, Giardia FBPA inh)
Cc1ccc(-n2c(-c3cccc(C)c3)n[nH]c2=S)cc1	LmPK inh 8.9µM, TbPYK inhibitor 2.8µM
Cc1ccc(C)c(NC(=O)CSc2nncn3c2cc2sccc23)c1	none (no result: LmPK inh, RE007 growth inh, AmpC no deterg, Giardia FBPA inh)
Cc1ccc(-n2c(-c3c(-c4ccccc4)noc3C)n[nH]c2=S)cc1	LmPK inh 11µM, TbPYK inhibitor inconclusive
CCOc1ccc(CCNC(=O)Cn2ccc3cc(S(=O)(=O)N4CCCCC4)ccc32)cc1	none (no result: LmPK inh, RE007 growth inh, AmpC no deterg, Giardia FBPA inh)
O=C(CCN1C(=O)S/C(=C\c2cccs2)C1=O)NC1=NCCS1	AmpC no deterg 22µM
COc1ccc(CCn2c(-c3ccc(C(C)(C)C)cc3)n[nH]c2=S)cc1OC	TbPYK inhibitor 14µM
CC1(c2ccc([N+](=O)[O-])cc2)Nc2ccccc2S1 (stereo not drawn)	RE007 growth inh 40µM
O=C(C#Cc1ccccc1)c1ccco1	RE007 growth inh 8.9µM, AmpC detergent inconclusive
CCCN(CCC)C(=O)Cn1c(=O)n(-c2ccc(CC)cc2)c(=O)c2ccc(C(=O)NCCc3ccccc3)cc21	none (no result: LmPK inh, RE007 growth inh, AmpC no deterg, Giardia FBPA inh)
NS(=O)(=O)c1ccc(NC(=O)c2ccc(-c3ccccc3)cc2)cc1	none
NS(=O)(=O)c1ccc(NS(=O)(=O)c2ccc(NC(=O)c3ccc(-c4ccccc4)cc3)cc2)cc1	AmpC no deterg 11µM
Cc1cc(NC(c2ccc(Cl)cc2)c2ccc3cccnc3c2O)no1 (stereo not drawn)	RE007 growth inh inconclusive, AmpC no deterg 4.5µM
O=C(O)Cc1ccc(C(=O)CSc2ccccc2)s1	AmpC no deterg inconclusive
O=C(N/N=C/c1cccnc1)c1[nH]ncc1Br	LmPK inh 18µM
CN(C)[C@@H]1C(=O)C(C(N)=O)=C(O)[C@@]2(O)C(=O)C3=C(O)c4c(O)cccc4[C@@](C)(O)[C@H]3[C@H](O)[C@@H]12	AmpC detergent inconclusive, Giardia FBPA inh 4.5µM
Oc1ccc(/C=N/N(c2ccccc2)c2ccccc2)c(O)c1O	AmpC no deterg 28µM (no result: RE007 growth inh, TbPYK inhibitor, Giardia FBPA inh)
COC(=O)[C@]12CCC(C)(C)C[C@@H]1[C@@H]1C(=O)C=C3[C@@]4(C)C=C(C#N)C(=O)C(C)(C)[C@@H]4CC[C@@]3(C)[C@]1(C)CC2	none (no result: LmPK inh, RE007 growth inh, AmpC detergent, AmpC no deterg, Giardia FBPA inh)
Cc1ccc(-n2c(N)c(C(=O)N3CCOCC3)sc2=S)cc1	AmpC detergent inconclusive
CN(C)[C@H]1C(=O)C(C(=O)NCN2CCCC2)=C(O)[C@]2(O)C(=O)C3=C(O)c4c(O)cccc4[C@@](C)(O)[C@H]3C[C@@H]12	Giardia FBPA inh 4.5µM (no result: LmPK inh, RE007 growth inh, AmpC detergent, AmpC no deterg)
Cc1nn(C(C)C(=O)Nc2ccccc2C(F)(F)F)c(=O)c2c1sc1ccccc12 (stereo not drawn)	none (no result: LmPK inh, RE007 growth inh, AmpC no deterg, Giardia FBPA inh)
CC(=O)c1ccc(-n2c(-c3cc(-c4ccsc4)n[nH]3)n[nH]c2=S)cc1	LmPK inh 20µM, TbPYK inhibitor inconclusive
Cc1nc2c(C(=O)N(C)Cc3ccccc3)c[nH]n2c(=O)c1Cc1ccc(Cl)cc1	none (no result: LmPK inh, RE007 growth inh, AmpC no deterg, Giardia FBPA inh)
COc1ccc(C(=O)c2cn(CC(=O)Nc3ccc4c(c3)OCO4)c3ccc(OC)cc3c2=O)cc1	none (no result: LmPK inh, RE007 growth inh, AmpC no deterg, Giardia FBPA inh)

Source: PubChem BioAssay
